# “And” between values parts separate entries of the source, which are not always exact repeats. Equal entries are not always repeated. Inconclusive results are not listed. For part of these data: Entries with a potency or affinity are not part of this list. The source made the active and inactive calls. Starred links: 1 amine or outer side, 2 acyl side, 3 side chain; linkers in the order of their positions; H or OH if unused. Positions of bridges follow the written chain, without caps; N, C: chain ends. Non-standard residues stand in square brackets, D forms with d. Residues, ends and D or L forms follow the SMILES beside them. ξ: configuration not given here. *: point of attachment. ΔAla(3-NHCONH2) = NC(=O)NC=C(N)C(=O)O; X1 = NC1=NCCC(C(N[*:1])C(=O)[*:2])N1; ξβ3hOrn = NCCCC(N)CC(=O)*; Dap = NC[CH](N)C(=O)O
# Assays:
# [1] = qHTS profiling of the MIPE4 collection as inhibitors of Plasmodium falciparum (3D7) proliferation (AID 743344);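 note: scaled between DMSO vehicle wells and 0.29 µM artemisinin as full inhibition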; conditions: P. falciparum 3D7 in erythrocytes, SYBR Green DNA fluorescence, 72 h
# In short: (§1)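 Erythrocytes infected with P. falciparum (0.3% parasitemia, 2.5% hematocrit) incubated with compounds 72 h at 37 C, 5% CO2. Lysis with saponin/Triton buffer containing SYBR Green I, overnight at room temperature in the dark; DNA fluorescence (485/535 nm) normalised to 0.29 uM artemisinin and DMSO.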
# [2] = qHTS profiling of the MIPE4 collection as inhibitors of Plasmodium falciparum (DD2) proliferation (AID 743345); conditions: P. falciparum Dd2 in erythrocytes, SYBR Green DNA, 72 h
# In short: as §1
# [3] = qHTS profiling of the MIPE4 collection as inhibitors of Plasmodium falciparum (DD2) proliferation (Rep 2) (AID 743346); conditions: P. falciparum Dd2 in erythrocytes, SYBR Green DNA, 72 h
# In short: as §1
# [4] = qHTS profiling of the MIPE4 collection as inhibitors of Plasmodium falciparum (HB3) proliferation (AID 743347);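 note: plate controls were DMSO vehicle wells for no effect and artemisinin wells for full effect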; conditions: P. falciparum HB3 in erythrocytes, SYBR Green DNA, 72 h
# In short: as §1
# [5] = Ebola virus entry assay, green fluorescence channel
# [6] = Ebola virus entry assay, blue channel fluorescence
# [7] = qHTS for compounds that reverse cellular toxicity of Amyloid beta (A-beta) peptide in yeast: LOPAC Validation Assay (AID 720559; active = well fitted curve in the direction sought with a large enough effect; an effect the other way counts as inactive or inconclusive;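 note: plate controls were DMSO for no effect and equimolar ferric chloride plus clioquinol rescue for full effect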)
# In short: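 Activity is expressed relative to DMSO and an equimolar ferric chloride/clioquinol mix. Compounds were pinned into medium with A-beta-expressing yeast, grown 48 hr at 30 C, then read by absorbance at 600 nm.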
# [8] = qHTS for Activators of Parkin Expression: LOPAC Validation Assay (FLuc Reporter) (AID 720573; active = well fitted curve in the direction sought with a large enough effect; an effect the other way counts as inactive or inconclusive;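 note: 0% = DMSO and 100% = positive control compounds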)
# In short: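 A neuronal cell line harbouring FLuc and NLuc reporters behind the Parkin promoter was exposed to compounds for 24 h. Firefly luciferase signal, measured after 10 min with detection reagent, was scaled to DMSO and positive-control wells.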
# [9] = qHTS assay for small molecule agonists of the antioxidant response element (ARE) signaling pathway measured by Nrf2-dependant transcriptional activity (AID 720636; active = well fitted curve in the direction sought with a large enough effect in the repeat runs; an effect the other way counts as inactive or inconclusive;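 note: HepG2 cells with an ARE-driven luciferase reporter; % of control where 0% means no effect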)
# In short: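 Reporter gene assay, HepG2 ARE-luc: 16 hr compound, 37 C, 5% CO2; read-out luciferase luminescence.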
# [10] = biological target: T1, Hexokinase-4 (Homo sapiens) + Glucokinase regulatory protein (Homo sapiens) (UniProt P35557+Q14397); experiment: qHTS assay for inhibitors of recombinant human GCK-GKRP interaction: Diaphorase-coupled assay (AID 743205; active = well fitted curve in the direction sought with a large enough effect; an effect the other way counts as inactive or inconclusive)
# In short: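 Inhibitors of the GCK–GKRP complex relieve GKRP suppression of GCK, detected through a G6PDH–diaphorase cascade reducing resazurin. Human GST-GCK and FLAG-GKRP are used at 10 nM with 5 mM glucose and 0.4 mM ATP.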
# [11] = biological target: T1, Hexokinase-4 (Homo sapiens) + Glucokinase regulatory protein (Homo sapiens); experiment: qHTS assay for inhibitors of recombinant human GCK-GKRP interaction: ADP-Glo assay (AID 743206; active = well fitted curve in the direction sought with a large enough effect; an effect the other way counts as inactive or inconclusive;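 note: plate controls were DMSO plus enzyme for no effect and no enzyme for full effect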)
# In short: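 GST-GCK and FLAG-GKRP (15 nM each in the dispensed mix, with 2 uM S6P) react with 0.4 mM ATP and 5 mM glucose (final) in Hepes pH 7.6 for 60 min at room temperature. ADP is measured by ADP-Glo luminescence.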
# [12] = biological target: T1, Hexokinase-4 (Homo sapiens) + Glucokinase regulatory protein (Homo sapiens); experiment: qHTS assay for inhibitors of recombinant human GCK-GKRP interaction: HTRF assay (AID 743207; active = well fitted curve in the direction sought with a large enough effect; an effect the other way counts as inactive or inconclusive;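 note: 0% = DMSO with GCK present and -100% = DMSO wells lacking GCK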)
# In short: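 Steps: dispense GCK–GKRP complex (5 nM each, GST- and FLAG-tagged) with 2 uM S6P; pin in compounds; add XL665/Eu-cryptate-labelled antibodies; incubate 60 min at room temperature; read time-resolved FRET at 665 and 615 nm.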
# [13] = qHTS Assay for Identifying Gametocytocidal Compounds (AID 743244; active = well fitted curve in the direction sought with a large enough effect; an effect the other way counts as inactive or inconclusive;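 note: % is set by controls: 0 for no effect and ±100 for the full control effect; actives lower the fluorescent signal which means gametocytes are killed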); conditions: P. falciparum 3D7 stage III-V gametocytes, alamarBlue, 72 h; max response: stronger effect = lower value
# In short: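 In this qHTS viability screen, late-stage 3D7 gametocytes are incubated with compound for 72 h, then with alamarBlue for 24 h; reduced resorufin fluorescence marks killing.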
# [14] = qHTS assay for cell viability of HEK293 cells (AID 743288; active = well fitted curve in the direction sought with a large enough effect; an effect the other way counts as inactive or inconclusive; note: potency is the fitted concentration of half-maximal effect; nearly all actives have a fitted effect of over 50% in size); conditions: ATP luminescence (CellTiter-Glo), 18 h; max response: stronger effect = lower value
# In short: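 The Tox21 protocol used parental HEK293 cells treated for 18 h at 37 C with compounds delivered by pintool; ATP-coupled luminescence after 30 min at room temperature gave viability.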
# [15] = qHTS profiling for inhibitors of Plasmodium falciparum (3D7) proliferation (AID 743322);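 note: infected erythrocytes exposed to compound for 72 h before lysis; 100% = DMSO vehicle wells and 0% = 0.29 µM artemisinin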; conditions: P. falciparum 3D7 proliferation; at 28.7 µM (top of the series)
# In short: as §1
# [16] = qHTS profiling for inhibitors of Plasmodium falciparum (DD2) proliferation (AID 743323); conditions: lower = more inhibition; at 28.7 µM (top of the series)
# In short: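 1536-well qHTS; infected RBCs 0.3% parasitemia/2.5% Hct final; cpd 72 h 37 C 5% CO2; lysis buffer + SYBR Green I, o/n RT dark; FI 485/535; norm. to 0.29 uM artemisinin and DMSO, plate-stack corrected.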
# [17] = qHTS profiling for inhibitors of Plasmodium falciparum (HB3) proliferation (AID 743324; active = well fitted curve in the direction sought with a large enough effect; an effect the other way counts as inactive or inconclusive;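 note: 100% = DMSO vehicle wells and 0% = artemisinin-treated control wells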); conditions: Plasmodium falciparum HB3 blood-stage proliferation; at 28.7 µM (top of the series)
# In short: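 P. falciparum HB3 grown in erythrocytes (0.3% parasitemia, 2.5% hematocrit final) with compound for 72 h at 37 C, 5% CO2. Parasite DNA detected by SYBR Green after saponin/triton lysis overnight; normalized to 0.29 uM artemisinin and DMSO.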
# [18] = at 28.5 µM unless noted
# [19] = at 0.217 µM (top of the series)
# Throughout, for efficacy: 0% is about no effect.
# T1 sequence (P35557 whole entry, looked up): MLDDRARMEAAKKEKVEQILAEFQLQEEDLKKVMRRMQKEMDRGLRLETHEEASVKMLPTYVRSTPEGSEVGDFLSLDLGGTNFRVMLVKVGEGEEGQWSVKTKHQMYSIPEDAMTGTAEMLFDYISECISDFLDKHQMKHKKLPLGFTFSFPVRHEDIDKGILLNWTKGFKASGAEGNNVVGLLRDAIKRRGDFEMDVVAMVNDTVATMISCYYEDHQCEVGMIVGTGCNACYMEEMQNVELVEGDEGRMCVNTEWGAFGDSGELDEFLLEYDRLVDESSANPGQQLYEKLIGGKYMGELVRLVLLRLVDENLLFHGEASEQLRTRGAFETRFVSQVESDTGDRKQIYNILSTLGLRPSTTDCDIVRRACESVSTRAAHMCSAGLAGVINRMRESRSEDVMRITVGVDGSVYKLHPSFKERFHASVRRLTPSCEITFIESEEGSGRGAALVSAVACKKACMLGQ
# T1 sequence (Q14397 whole entry, looked up): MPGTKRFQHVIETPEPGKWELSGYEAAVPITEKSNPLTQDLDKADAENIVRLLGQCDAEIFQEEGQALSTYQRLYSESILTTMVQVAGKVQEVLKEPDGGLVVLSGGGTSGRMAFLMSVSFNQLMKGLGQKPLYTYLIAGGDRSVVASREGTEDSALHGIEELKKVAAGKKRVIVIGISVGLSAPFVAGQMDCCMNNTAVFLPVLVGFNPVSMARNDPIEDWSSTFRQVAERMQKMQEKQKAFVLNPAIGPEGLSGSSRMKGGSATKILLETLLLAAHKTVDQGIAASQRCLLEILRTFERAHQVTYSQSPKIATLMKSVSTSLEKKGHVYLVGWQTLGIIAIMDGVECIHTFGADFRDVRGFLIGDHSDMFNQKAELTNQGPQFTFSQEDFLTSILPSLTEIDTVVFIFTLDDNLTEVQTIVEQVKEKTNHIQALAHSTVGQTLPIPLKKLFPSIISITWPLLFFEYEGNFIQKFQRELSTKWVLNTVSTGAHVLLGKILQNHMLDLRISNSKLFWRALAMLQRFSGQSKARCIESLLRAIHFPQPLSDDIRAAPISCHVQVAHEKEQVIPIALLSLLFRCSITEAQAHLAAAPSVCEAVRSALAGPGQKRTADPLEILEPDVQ
structure (smiles),measurement,setting,value
O=NN(CCCl)C(=O)NC1CCCCC1,"parasite growth, % of DMSO control",[1]; [18],91.7%
same,"parasite growth remaining, % of DMSO control (lower = more inhibition)",[2]; [18],101%
same,"parasite growth, % of control (lower = inhibition)",[3]; [18],72.9%
same,"growth, % of control",[4]; [18],74.9%
same,efficacy,[5],-12.9% (inactive)
same,outcome,[6],inactive
C[C@@H]1O[C@@H](O[C@H]2C[C@@H](O)[C@]3(CO)[C@H]4[C@H](O)C[C@]5(C)[C@@H](C6=CC(=O)OC6)CC[C@]5(O)[C@@H]4CC[C@]3(O)C2)[C@H](O)[C@H](O)[C@H]1O,outcome,[7],inactive
same,outcome,[8],inactive
same,Potency,[9],inactive
same,outcome,[10],inactive
same,outcome,[11],inactive
same,outcome,[12],inactive
same,max response,[13],-6.85% (inactive) and -3.14% (inactive) and -2.93% (inactive)
same,Potency,[14],63.1 nM (active)
same,"parasite growth, % of DMSO control",[1]; [18],81.9%
same,"parasite growth remaining, % of DMSO control (lower = more inhibition)",[2]; [18],95.7%
same,"parasite growth, % of control (lower = inhibition)",[3]; [18],124%
same,"growth, % of control",[4]; [18],101%
same,efficacy,[5],-93.6% (inactive)
Cc1cc2c(s1)Nc1ccccc1N=C2N1CCN(C)CC1,"parasite growth, % of DMSO control",[1]; [18],97.1%
same,"parasite growth remaining, % of DMSO control (lower = more inhibition)",[2]; [18],94.5%
same,"parasite growth, % of control (lower = inhibition)",[3]; [18],49.7%
same,"growth, % of control",[4]; [18],101%
same,efficacy,[5],36% (inactive)
same,outcome,[6],inactive
Cc1cccc(C)c1NC1=NCCCS1,outcome,[7],inactive
same,outcome,[8],inactive
same,outcome,[10],inactive
same,outcome,[11],inactive
same,outcome,[12],inactive
same,max response,[13],0.533% (inactive) and 4.4% (inactive)
same,efficacy,[5],-17.5% (inactive)
C[C@]12CC[C@H]3[C@@H](CCC4=CC(=O)CC[C@@H]43)[C@@H]1CC[C@@H]2OC(=O)CCc1ccccc1,max response,[13],0.188% (inactive)
same,efficacy,[5],-39.3% (inactive)
same,outcome,[6],inactive
Cc1ccnc2c1NC(=O)c1cccnc1N2C1CC1,"parasite growth, % of DMSO control",[1]; [18],358%
same,"parasite growth remaining, % of DMSO control (lower = more inhibition)",[2]; [18],112%
same,"parasite growth, % of control (lower = inhibition)",[3]; [18],83.7%
same,"growth, % of control",[4]; [18],600%
same,efficacy,[5],25.7% (inactive)
same,outcome,[6],inactive
NCCCC(N)CC(=O)NCC1NC(=O)C(CO)NC(=O)C(N)CNC(=O)C(C2CCN=C(N)N2)NC(=O)C(=CNC(N)=O)NC1=O (stereo not drawn) (H-[Dap]S[Dap](ξβ3hOrn)[ΔAla(3-NHCONH2)][X1]; lactam 1-C; configuration not given here),"parasite growth, % of DMSO control",[1]; [19],92.7%
same,"parasite growth, % of DMSO control",[1]; at 28.5 µM,101%
same,"parasite growth remaining, % of DMSO control (lower = more inhibition)",[2]; [19],92.4%
same,"parasite growth remaining, % of DMSO control (lower = more inhibition)",[2]; at 28.5 µM,100%
same,"parasite growth, % of control (lower = inhibition)",[3]; [19],121%
same,"parasite growth, % of control (lower = inhibition)",[3]; at 28.5 µM,113%
same,"growth, % of control",[4]; [19],101%
same,"growth, % of control",[4]; at 28.5 µM,86.8%
same,efficacy,[5],13% (inactive)
same,outcome,[6],inactive
Oc1cn2c(n1)Nc1ccc(Cl)c(Cl)c1C2,remaining parasite growth % (stronger effect = lower value),[15],107%
same,"activity, percent of control",[16],97.1%
same,"remaining proliferation (% of control), lower = more inhibition",[17],97.7%
same,efficacy,[5],-19.4% (inactive)
same,outcome,[6],inactive
CN1CCN(C(=O)O[C@H]2c3nccnc3C(=O)N2c2ccc(Cl)cn2)CC1,max response,[13],-4.73% (inactive)
same,"parasite growth, % of DMSO control",[1]; [18],95.4%
same,"parasite growth remaining, % of DMSO control (lower = more inhibition)",[2]; [18],98.2%
same,"parasite growth, % of control (lower = inhibition)",[3]; [18],86.8%
same,"growth, % of control",[4]; [18],97.2%
same,efficacy,[5],27.7% (inactive)
same,outcome,[6],inactive
CC(C)C(=O)Nc1ccc([N+](=O)[O-])c(C(F)(F)F)c1,"parasite growth, % of DMSO control",[1]; [18],93%
same,"parasite growth remaining, % of DMSO control (lower = more inhibition)",[2]; [18],91%
same,"parasite growth, % of control (lower = inhibition)",[3]; [18],69.2%
same,"growth, % of control",[4]; [18],88.5%
same,efficacy,[5],-18.2% (inactive)
same,outcome,[6],inactive

# — PubChem BioAssay (NCATS)
